Assay results from PubChem BioAssay.
Activity calls are given as the source filed them. Unless noted, no rule for the calls is given here.

Assays:
[1] = resazurin metabolic signal in HepG2 cells – cell-based, resazurin fluorescence, 24 h, PK04 Diversity Set, profiling panel (AID 1172); conditions: HepG2 viability, higher = more signal; also: test concentration not given here
[2] = budding yeast growth changes without added modifier – OD600, strain BY4716, 24 h, basal condition, primary screen (AID 1173); conditions: S. cerevisiae BY4716 growth, OD600, 24 h; higher = more signal, called active from +8 up or from −8 down
[3] = viability profiling in MM1S myeloma cells – cell-based, resazurin fluorescence, basal, 24 h, PK04 Diversity Set, profiling panel (AID 1174); conditions: higher = more signal, called active from +8 up or from −8 down;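 also: MM1S multiple myeloma cell line; test concentration not given here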
[4] = biological target: Dihydroorotate dehydrogenase (quinone), mitochondrial (Plasmodium falciparum (isolate 3D7)) (UniProt Q08210); test: inhibition of P. falciparum DHODH – biochemical, C-terminal His tag, absorbance 600 nm, primary screen (AID 1175); conditions: PfDHODH enzyme, DCIP absorbance 600 nm; higher = more signal, called active from +8 up or from −8 down;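 also: recombinant parasite enzyme with a five histidine tag at its C terminus; test concentration not given here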
[5] = inhibition of PAO1 biofilm formation – strain PAO1, LB-PBS medium, absorbance 600 nm, primary screen (AID 1176); also: test concentration not given here; conditions: P. aeruginosa PAO1 growth/biofilm, A600, 12 h; higher = more signal
[6] = growth modulation of vineyard yeast isolate – strain RM11-1a, OD600, basal, 24 h, primary screen (AID 1177);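 also: cultures grown under basal conditions with no added stressor; test concentration not given here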; conditions: S. cerevisiae RM11-1a growth, OD600, 24 h; higher = more signal, called active from +8 up or from −8 down
[7] = growth of efflux-deficient E. coli DRC39 – strain DRC39, OD650, 24 h, E. coli filamentation inducers, primary screen (AID 1178);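 also: growth measured as culture turbidity by optical density at 650 nm; test concentration not given here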; conditions: E. coli DRC39 acrAB, higher = more signal, called active from +8 up or from −8 down
[8] = growth of efflux-deficient E. coli DRC39 – strain DRC39, OD650, 48 h, E. coli filamentation inducers, primary screen (AID 1179);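 also: screen aims at cell division blockers that make cells filament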; conditions: E. coli DRC39 delta-acrAB growth, higher = more signal, called active from +8 up or from −8 down
[9] = viability profiling in RPMI8226 myeloma cells – cell-based, resazurin fluorescence, basal, 24 h, PK04 Diversity Set, profiling panel (AID 1180); conditions: higher = more signal;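 also: RPMI8826 multiple myeloma cell line at 5000 cells per well; test concentration not given here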
[10] = biological target: E3 ubiquitin-protein ligase XIAP (Homo sapiens) (UniProt P98170); test: small molecules binding XIAP protein – biophysical, small-molecule microarray, fluorescence 635 nm, primary screen (AID 1181); conditions: higher = more signal;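 also: score merges 667 nm emission and signal to noise over triplicate slides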
Sequence of E3 ubiquitin-protein ligase XIAP (Homo sapiens) (P98170 whole entry, looked up): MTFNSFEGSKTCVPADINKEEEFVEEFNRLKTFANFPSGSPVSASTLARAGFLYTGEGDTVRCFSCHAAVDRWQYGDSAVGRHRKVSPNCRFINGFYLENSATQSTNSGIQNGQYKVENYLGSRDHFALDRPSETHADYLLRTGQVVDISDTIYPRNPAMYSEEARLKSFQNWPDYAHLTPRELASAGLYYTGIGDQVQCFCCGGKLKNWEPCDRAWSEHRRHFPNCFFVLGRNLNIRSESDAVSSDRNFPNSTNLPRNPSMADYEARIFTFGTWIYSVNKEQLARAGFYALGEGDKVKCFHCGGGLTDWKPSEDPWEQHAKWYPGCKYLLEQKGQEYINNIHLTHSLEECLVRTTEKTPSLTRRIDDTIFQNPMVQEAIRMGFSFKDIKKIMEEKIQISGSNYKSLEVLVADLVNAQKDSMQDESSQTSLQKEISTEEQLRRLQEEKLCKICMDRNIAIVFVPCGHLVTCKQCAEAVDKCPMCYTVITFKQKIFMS

Sequence of Dihydroorotate dehydrogenase (quinone), mitochondrial (Plasmodium falciparum (isolate 3D7)) (Q08210 whole entry, looked up): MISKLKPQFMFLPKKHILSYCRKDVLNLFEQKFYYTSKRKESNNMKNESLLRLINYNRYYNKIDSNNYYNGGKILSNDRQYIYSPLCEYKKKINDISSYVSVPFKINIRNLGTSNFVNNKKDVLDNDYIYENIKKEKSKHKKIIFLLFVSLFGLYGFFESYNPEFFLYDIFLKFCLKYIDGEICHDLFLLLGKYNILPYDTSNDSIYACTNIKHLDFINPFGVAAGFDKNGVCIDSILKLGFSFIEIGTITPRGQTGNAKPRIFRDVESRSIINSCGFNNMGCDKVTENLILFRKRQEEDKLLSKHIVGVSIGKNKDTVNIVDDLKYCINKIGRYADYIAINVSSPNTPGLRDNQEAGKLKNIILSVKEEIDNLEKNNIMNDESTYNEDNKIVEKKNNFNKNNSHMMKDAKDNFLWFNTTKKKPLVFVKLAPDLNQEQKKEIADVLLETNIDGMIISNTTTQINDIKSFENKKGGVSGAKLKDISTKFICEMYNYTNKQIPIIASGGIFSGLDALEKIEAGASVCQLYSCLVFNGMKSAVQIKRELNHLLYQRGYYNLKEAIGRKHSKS

In the case of `COc1ccc(O[C@H]2C=C[C@@H](c3ccccc3)O[C@@H]2COC(=O)CCC(C)=NO[C@@H](C)c2cc(-c3c(C)cc(C)cc3C)no2)cc1`, the z-score [1] is reported as 0.716, the z-score [2] is reported as 1.04 (inactive) and the z-score [3] is reported as 0.622 (inactive). For the same compound, the composite z-score [4] was 0.188 (inactive), the z-score [5] was -0.421 (inactive) and the z-score [6] was 0.108 (inactive). The z-score [7] was 0.291 (inactive), the z-score [8] was -0.893 (inactive) and the z-score [9] was 1.14. The composite z-score [10] was -0.151.

In the case of `Cc1cc(C)c(-c2cc([C@H](C)ON=C3[C@H]4CCn5c(=O)n(-c6ccccc6)c(=O)n5[C@H]4[C@H](O)[C@@H]4O[C@H]34)on2)c(C)c1`, the z-score [1] is reported as -0.991, the z-score [2] is reported as -0.752 (inactive) and the z-score [3] is reported as -1.89 (inactive). For the same compound, the composite z-score [4] was -0.297 (inactive), the z-score [5] was -0.242 (inactive) and the z-score [6] was 0.615 (inactive). The z-score [7] was 0.663 (inactive), the z-score [8] was 0.421 (inactive) and the z-score [9] was -2.22. The composite z-score [10] was -0.196.

With `COC(=O)CC=C[C@@H](C)[C@@H](C=NO[C@H](C)c1cn([C@@H]2COC[C@H]2O)nn1)OC` the z-score [1] was -0.879, the z-score [2] was -0.435 (inactive) and the z-score [3] was -0.179 (inactive). The composite z-score [4] was -0.295 (inactive), the z-score [5] was 0.666 (inactive) and the z-score [6] was 0.0782 (inactive). The z-score [7] was 0.773 (inactive), the z-score [8] was 0.878 (inactive) and the z-score [9] was -0.359. The composite z-score [10] was -0.0206.

In the case of `C[C@@H](c1ccccc1)N1C(=O)[C@H]2[C@H]3[C@H](O)[C@H](O)CC(=NNC(=O)OCc4ccccc4)[C@H]3CC[C@H]2C1=O`, the z-score [1] is reported as 0.2, the z-score [2] is reported as 0.976 (inactive) and the z-score [3] is reported as -0.139 (inactive). For the same compound, the composite z-score [4] was 0.749 (inactive), the z-score [5] was 0.413 (inactive) and the z-score [6] was 0.993 (inactive). The z-score [7] was -0.327 (inactive), the z-score [8] was -0.462 (inactive) and the z-score [9] was 0.368. For the same compound, the composite z-score [10] was -0.163.

For `CC(C)CN1CCc2nc(-c3ccccc3)c3c(c2CC1)CO[C@@H](C)C3`, the z-score [1] was 0.652, the z-score [2] was -0.368 (inactive) and the z-score [3] was 0.389 (inactive). The composite z-score [4] was 0.496 (inactive), the z-score [5] was -0.458 (inactive) and the z-score [6] was -0.284 (inactive). The z-score [7] was -0.274 (inactive), the z-score [8] was -0.328 (inactive) and the z-score [9] was 0.711. The composite z-score [10] was -0.0964.

In the case of `CN1C(=O)C2C=CC(C(O)c3ccc(I)cc3)N(NC(=O)OC(C)(C)C)C2C1=O` (stereo not given), the z-score [1] is reported as -1.11, the z-score [2] is reported as 0.9 (inactive) and the z-score [3] is reported as -0.694 (inactive). The composite z-score [4] was 0.0247 (inactive), the z-score [5] was 0.53 (inactive) and the z-score [6] was 0.983 (inactive). For the same compound, the z-score [7] was -0.446 (inactive), the z-score [8] was -0.18 (inactive) and the z-score [9] was -0.639. The composite z-score [10] was 0.308.

For `CO[C@H]1O[C@H](CO)[C@@H](OC(=O)Nc2ccc3c(c2)OCO3)[C@H](OC(=O)Nc2ccccc2-c2ccccc2)[C@@H]1OC(=O)Nc1ccccc1-c1ccccc1`, the z-score [1] was -0.659, the z-score [2] was 1.42 (inactive) and the z-score [3] was -0.443 (inactive). For the same compound, the composite z-score [4] was 0.237 (inactive), the z-score [5] was 1.14 (inactive) and the z-score [6] was 2.33 (inactive). The z-score [7] was -0.243 (inactive), the z-score [8] was -0.0545 (inactive) and the z-score [9] was -0.427. For the same compound, the composite z-score [10] was 0.28.

For `Cc1ccc(S(=O)(=O)N[C@@H]2COC(=O)[C@H](C)COC(=O)CC=C[C@H]2C)cc1`, the z-score [1] was 0.285, the z-score [2] was 0.773 (inactive) and the z-score [3] was 0.222 (inactive). For the same compound, the composite z-score [4] was 0.576 (inactive), the z-score [5] was -0.601 (inactive) and the z-score [6] was 1.3 (inactive). For the same compound, the z-score [7] was -0.0401 (inactive), the z-score [8] was -1.2 (inactive) and the z-score [9] was 0.242. The composite z-score [10] was -0.13.

In the case of `CCCC[C@@H]1C[C@H]1[C@@H](NS(=O)(=O)c1cccc2cccnc12)c1ccc(-c2ccccc2)cc1`, the z-score [1] is reported as -0.279, the z-score [2] is reported as 0.444 (inactive) and the z-score [3] is reported as -0.251 (inactive). The composite z-score [4] was -0.151 (inactive), the z-score [5] was 0.411 (inactive) and the z-score [6] was 0.269 (inactive). The z-score [7] was -0.366 (inactive), the z-score [8] was -0.166 (inactive) and the z-score [9] was -0.611. It also gave a composite z-score [10] of -0.0559.

For `COc1ccc(O[C@@H]2[C@H](O)CO[C@H]2C=CC#Cc2ccccc2)cc1`, the z-score [1] was 0.0873, the z-score [2] was -0.274 (inactive) and the z-score [3] was -0.107 (inactive). For the same compound, the composite z-score [4] was 0.18 (inactive), the z-score [5] was 0.578 (inactive) and the z-score [6] was 0.905 (inactive). For the same compound, the z-score [7] was -0.01 (inactive), the z-score [8] was -0.812 (inactive) and the z-score [9] was 0.268. It also gave a composite z-score [10] of 0.116.

With `CCOC(=O)C1=CC[C@H]2C(=O)N(CC)C(=O)[C@@H]12` the z-score [1] was 0.507, the z-score [2] was 1.31 (inactive) and the z-score [3] was 0.293 (inactive). For the same compound, the composite z-score [4] was 0.467 (inactive), the z-score [5] was 0.0236 (inactive) and the z-score [6] was 1.38 (inactive). The z-score [7] was -0.0583 (inactive), the z-score [8] was -0.196 (inactive) and the z-score [9] was 0.667. For the same compound, the composite z-score [10] was -0.311.

For `COc1ccc(O[C@H]2C=C[C@@H](c3ccccc3)O[C@@H]2COC(=O)N2CCCCC2)cc1`, the z-score [1] was 0.54, the z-score [2] was 0.666 (inactive) and the z-score [3] was 0.0872 (inactive). For the same compound, the composite z-score [4] was 0.0964 (inactive), the z-score [5] was -0.139 (inactive) and the z-score [6] was -0.499 (inactive). For the same compound, the z-score [7] was 0.396 (inactive), the z-score [8] was 0.349 (inactive) and the z-score [9] was 0.883. It also gave a composite z-score [10] of -0.234.
